Test results from ChEMBL document CHEMBL1961873, “Compounds: GSK PKIS; Assays: Nanosyn kinase panel” (2012).

How the values were obtained:
[1] = biological target: T1, Serine/threonine-protein kinase TBK1 (Homo sapiens) (UniProt Q9UHD2); conditions: at 1 µM;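 note: values are mean inhibition of TBK1, screened as part of the GSK published kinase inhibitor set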
T1 sequence (whole entry): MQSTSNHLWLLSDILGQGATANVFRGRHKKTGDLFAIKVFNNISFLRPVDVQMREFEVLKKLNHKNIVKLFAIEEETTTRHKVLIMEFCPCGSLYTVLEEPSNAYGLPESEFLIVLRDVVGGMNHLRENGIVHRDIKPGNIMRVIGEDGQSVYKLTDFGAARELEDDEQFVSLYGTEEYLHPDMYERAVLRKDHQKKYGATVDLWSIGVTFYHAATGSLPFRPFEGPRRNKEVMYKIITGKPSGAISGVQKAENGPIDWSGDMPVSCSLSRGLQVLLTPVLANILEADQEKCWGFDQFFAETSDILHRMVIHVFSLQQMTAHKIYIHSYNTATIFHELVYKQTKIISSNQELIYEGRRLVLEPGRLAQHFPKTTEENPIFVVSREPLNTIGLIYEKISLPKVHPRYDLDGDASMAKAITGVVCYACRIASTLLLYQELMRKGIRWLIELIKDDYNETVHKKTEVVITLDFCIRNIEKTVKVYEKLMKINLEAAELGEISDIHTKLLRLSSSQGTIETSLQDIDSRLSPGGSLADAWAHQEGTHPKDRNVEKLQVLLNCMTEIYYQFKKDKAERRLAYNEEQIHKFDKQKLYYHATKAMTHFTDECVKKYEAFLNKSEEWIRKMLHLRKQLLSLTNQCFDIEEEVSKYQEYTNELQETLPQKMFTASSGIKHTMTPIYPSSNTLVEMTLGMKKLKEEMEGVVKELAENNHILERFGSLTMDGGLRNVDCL

[2] = biological target: T2, Testis-specific serine/threonine-protein kinase 1 (Homo sapiens) (UniProt Q9BXA7); conditions: at 0.1 µM
T2 sequence (whole entry): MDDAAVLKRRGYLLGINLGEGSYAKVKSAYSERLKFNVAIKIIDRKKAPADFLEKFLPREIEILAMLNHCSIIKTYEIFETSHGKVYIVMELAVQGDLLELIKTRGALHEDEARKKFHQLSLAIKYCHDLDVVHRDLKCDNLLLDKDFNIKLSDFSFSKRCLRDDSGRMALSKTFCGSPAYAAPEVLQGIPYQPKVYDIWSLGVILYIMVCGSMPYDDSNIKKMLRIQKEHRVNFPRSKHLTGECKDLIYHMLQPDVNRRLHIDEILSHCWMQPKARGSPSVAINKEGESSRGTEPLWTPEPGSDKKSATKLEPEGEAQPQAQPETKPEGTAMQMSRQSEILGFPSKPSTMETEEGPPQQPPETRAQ

[3] = biological target: T2, Testis-specific serine/threonine-protein kinase 1 (Homo sapiens); conditions: at 1 µM
[4] = biological target: T3, Testis-specific serine/threonine-protein kinase 2 (Homo sapiens) (UniProt Q96PF2); conditions: at 0.1 µM
T3 sequence (whole entry): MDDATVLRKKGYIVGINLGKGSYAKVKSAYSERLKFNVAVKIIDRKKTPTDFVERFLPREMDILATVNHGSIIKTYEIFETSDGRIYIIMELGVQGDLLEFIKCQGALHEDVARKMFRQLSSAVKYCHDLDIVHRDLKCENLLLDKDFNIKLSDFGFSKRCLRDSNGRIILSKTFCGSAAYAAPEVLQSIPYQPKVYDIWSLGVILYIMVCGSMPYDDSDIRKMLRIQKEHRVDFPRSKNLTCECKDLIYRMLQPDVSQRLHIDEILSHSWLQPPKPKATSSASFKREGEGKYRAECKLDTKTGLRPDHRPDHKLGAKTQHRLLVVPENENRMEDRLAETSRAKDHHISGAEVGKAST

[5] = biological target: T3, Testis-specific serine/threonine-protein kinase 2 (Homo sapiens); conditions: at 1 µM
[6] = biological target: Casein kinase I isoform alpha (Homo sapiens) (UniProt P48729); conditions: at 0.1 µM
[7] = biological target: Casein kinase I isoform alpha (Homo sapiens) (UniProt P48729); conditions: at 1 µM
[8] = biological target: Casein kinase I isoform gamma-1 (Homo sapiens) (UniProt Q9HCP0); conditions: at 0.1 µM
[9] = biological target: Casein kinase I isoform gamma-1 (Homo sapiens) (UniProt Q9HCP0); conditions: at 1 µM
[10] = biological target: Casein kinase I isoform gamma-2 (Homo sapiens) (UniProt P78368); conditions: at 0.1 µM
[11] = biological target: Casein kinase I isoform gamma-2 (Homo sapiens) (UniProt P78368); conditions: at 1 µM
[12] = biological target: Casein kinase I isoform gamma-3 (Homo sapiens) (UniProt Q9Y6M4); conditions: at 0.1 µM
[13] = biological target: Casein kinase I isoform gamma-3 (Homo sapiens) (UniProt Q9Y6M4); conditions: at 1 µM
[14] = biological target: Cyclin-dependent kinase 1 (Homo sapiens) (UniProt P06493); conditions: at 0.1 µM
[15] = biological target: Cyclin-dependent kinase 1 (Homo sapiens) (UniProt P06493); conditions: at 1 µM
[16] = biological target: CDK3/Cyclin E (Homo sapiens) (UniProt P24864+Q00526); conditions: at 0.1 µM;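 note: reported percentages are mean inhibition values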
[17] = biological target: Cyclin-dependent kinase 2 (Homo sapiens) (UniProt P24941); conditions: at 0.1 µM
[18] = biological target: Cyclin-dependent kinase 2 (Homo sapiens) (UniProt P24941); conditions: at 1 µM
[19] = biological target: Cyclin-dependent kinase 2 (Homo sapiens) (UniProt P24941); conditions: at 0.1 µM; remark: listed apart in the source
[20] = biological target: Cyclin-dependent kinase 2 (Homo sapiens) (UniProt P24941); conditions: at 1 µM; remark: listed apart in the source

Sequence of Casein kinase I isoform alpha (Homo sapiens) (P48729 2-337 limits assumed): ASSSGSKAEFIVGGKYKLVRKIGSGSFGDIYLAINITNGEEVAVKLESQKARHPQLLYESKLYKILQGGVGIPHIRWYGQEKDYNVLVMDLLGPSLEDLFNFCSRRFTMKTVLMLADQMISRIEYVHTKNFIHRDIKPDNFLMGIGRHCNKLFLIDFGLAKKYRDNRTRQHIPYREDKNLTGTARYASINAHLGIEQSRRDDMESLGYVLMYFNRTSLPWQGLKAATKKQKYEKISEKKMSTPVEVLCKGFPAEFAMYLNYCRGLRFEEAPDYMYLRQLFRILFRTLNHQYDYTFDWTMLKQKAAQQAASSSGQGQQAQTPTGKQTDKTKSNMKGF
Sequence of CDK3/Cyclin E (Homo sapiens) (P24864 whole entry, looked up): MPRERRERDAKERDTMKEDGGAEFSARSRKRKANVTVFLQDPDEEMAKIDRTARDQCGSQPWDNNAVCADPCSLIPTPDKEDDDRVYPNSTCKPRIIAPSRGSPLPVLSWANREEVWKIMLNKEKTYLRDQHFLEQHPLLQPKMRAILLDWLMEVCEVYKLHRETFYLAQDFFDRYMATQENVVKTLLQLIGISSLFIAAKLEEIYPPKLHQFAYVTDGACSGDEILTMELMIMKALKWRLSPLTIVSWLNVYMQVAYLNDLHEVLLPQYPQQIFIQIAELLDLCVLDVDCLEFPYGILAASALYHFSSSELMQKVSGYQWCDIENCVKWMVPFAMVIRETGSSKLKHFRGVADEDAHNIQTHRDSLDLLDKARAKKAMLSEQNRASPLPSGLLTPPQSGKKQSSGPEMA
Sequence of CDK3/Cyclin E (Homo sapiens) (Q00526 whole entry, looked up): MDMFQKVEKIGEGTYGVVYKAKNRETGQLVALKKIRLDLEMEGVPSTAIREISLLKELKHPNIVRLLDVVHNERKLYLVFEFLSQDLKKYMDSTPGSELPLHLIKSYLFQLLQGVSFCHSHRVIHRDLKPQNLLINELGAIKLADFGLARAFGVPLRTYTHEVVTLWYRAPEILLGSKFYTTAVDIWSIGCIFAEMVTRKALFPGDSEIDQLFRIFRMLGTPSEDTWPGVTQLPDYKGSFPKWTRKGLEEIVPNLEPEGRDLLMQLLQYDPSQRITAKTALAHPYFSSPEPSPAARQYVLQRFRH
Sequence of Casein kinase I isoform gamma-1 (Homo sapiens) (Q9HCP0 whole entry, looked up, canonical isoform): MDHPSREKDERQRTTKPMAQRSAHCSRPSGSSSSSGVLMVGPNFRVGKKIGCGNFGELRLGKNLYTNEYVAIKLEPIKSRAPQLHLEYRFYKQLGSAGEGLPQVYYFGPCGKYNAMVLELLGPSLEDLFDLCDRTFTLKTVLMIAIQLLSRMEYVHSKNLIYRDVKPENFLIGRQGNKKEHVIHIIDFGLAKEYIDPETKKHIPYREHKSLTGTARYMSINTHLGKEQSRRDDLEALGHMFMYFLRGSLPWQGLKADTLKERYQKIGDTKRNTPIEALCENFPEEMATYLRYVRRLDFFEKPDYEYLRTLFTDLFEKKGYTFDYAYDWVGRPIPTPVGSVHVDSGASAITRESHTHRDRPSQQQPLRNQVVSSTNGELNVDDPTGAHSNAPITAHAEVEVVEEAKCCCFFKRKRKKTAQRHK
Sequence of Casein kinase I isoform gamma-3 (Homo sapiens) (Q9Y6M4 whole entry, looked up, canonical isoform): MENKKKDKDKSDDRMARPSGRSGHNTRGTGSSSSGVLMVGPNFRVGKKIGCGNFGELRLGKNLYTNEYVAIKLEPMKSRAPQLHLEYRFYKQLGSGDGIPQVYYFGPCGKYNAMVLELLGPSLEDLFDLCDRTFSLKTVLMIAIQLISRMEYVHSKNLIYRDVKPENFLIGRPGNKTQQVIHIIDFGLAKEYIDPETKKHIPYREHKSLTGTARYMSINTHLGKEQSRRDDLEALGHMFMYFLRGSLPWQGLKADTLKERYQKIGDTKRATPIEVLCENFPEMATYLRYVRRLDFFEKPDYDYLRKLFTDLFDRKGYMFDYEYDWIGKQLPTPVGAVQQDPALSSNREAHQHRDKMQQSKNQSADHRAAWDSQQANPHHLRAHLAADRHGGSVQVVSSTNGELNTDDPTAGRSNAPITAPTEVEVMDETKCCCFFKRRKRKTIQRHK
Sequence of Cyclin-dependent kinase 1 (Homo sapiens) (P06493 whole entry, looked up): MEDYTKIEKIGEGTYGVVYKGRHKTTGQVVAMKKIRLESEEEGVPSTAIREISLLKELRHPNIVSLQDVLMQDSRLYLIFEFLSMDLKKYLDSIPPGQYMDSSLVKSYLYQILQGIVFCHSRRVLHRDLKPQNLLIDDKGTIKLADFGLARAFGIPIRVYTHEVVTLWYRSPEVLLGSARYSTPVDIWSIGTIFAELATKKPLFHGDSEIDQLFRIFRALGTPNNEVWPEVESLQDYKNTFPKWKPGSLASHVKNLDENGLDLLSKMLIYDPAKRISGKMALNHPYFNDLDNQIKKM
Sequence of Casein kinase I isoform gamma-2 (Homo sapiens) (P78368 whole entry, looked up, canonical isoform): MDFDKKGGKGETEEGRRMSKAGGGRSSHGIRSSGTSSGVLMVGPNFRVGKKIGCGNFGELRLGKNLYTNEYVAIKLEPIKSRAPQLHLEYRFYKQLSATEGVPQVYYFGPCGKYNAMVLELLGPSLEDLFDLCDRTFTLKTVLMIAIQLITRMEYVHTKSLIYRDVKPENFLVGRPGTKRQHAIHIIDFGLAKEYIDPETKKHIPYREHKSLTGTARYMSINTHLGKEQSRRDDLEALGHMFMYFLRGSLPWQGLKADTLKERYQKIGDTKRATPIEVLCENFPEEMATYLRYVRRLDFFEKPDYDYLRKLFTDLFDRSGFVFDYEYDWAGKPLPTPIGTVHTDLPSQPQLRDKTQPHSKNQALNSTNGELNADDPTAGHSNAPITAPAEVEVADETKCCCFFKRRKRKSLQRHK

Row | SMILES | inhibition [1] | inhibition [2] | inhibition [3] | inhibition [4] | inhibition [5] | inhibition [6] | inhibition [7] | inhibition [8] | inhibition [9] | inhibition [10] | inhibition [11] | inhibition [12] | inhibition [13] | inhibition [14] | inhibition [15] | inhibition [16] | inhibition [17] | inhibition [18] | inhibition [19] | inhibition [20]
1 | COc1ccc(COc2ccc(Cc3cnc(N)nc3N)cc2OC)cc1 | 2.86% | 0.44% | -1.27% | -0.95% | -0.65% | 0.49% | 0.48% | -0.8% | -0.45% | -2.36% | 0.05% | -0.67% | 0.85% | 1.89% | 1.42% | 2.3% | – | – | – | –
2 | O=C(Nc1n[nH]c2nc(-c3ccco3)c(Br)cc12)C1CC1 | 4.8% | 4.63% | 1.5% | -0.36% | -1.08% | 1.36% | 3.16% | 3.71% | 2.78% | 2.3% | 2.51% | 2.64% | 0.87% | 0.89% | 5.15% | 3.8% | 3.87% | 28.4% | 3.75% | 9.11%
3 | Cc1cc(O)cc(C)c1/C=C/c1cncc(-c2nn[nH]n2)c1 | 5.41% | 2.79% | 2.61% | 1.18% | 0.73% | 7.75% | 10.6% | 1.82% | 3.8% | 0.59% | 3.73% | -0.15% | 1.13% | -2.89% | -3.31% | 2.82% | -1.42% | 2.36% | 0.42% | 0.7%
4 | O=C1Nc2ccc(C(=O)c3ccco3)cc2C1=Cc1cc(Cl)c(O)c(Cl)c1 | 40.7% | 1.18% | 3.77% | 1.82% | 1.41% | -0.89% | 5.16% | 2.49% | 4.24% | 1.66% | 5.46% | 1.18% | 6.13% | 2.24% | 7.36% | 0.83% | 2.59% | 19.3% | 4.71% | 15.7%
5 | NS(=O)(=O)c1ccc(N/N=C2\C(=O)Nc3ccc(C(=O)NCCc4c[nH]cn4)cc32)cc1 | 26.8% | 6.64% | 11.2% | 3.37% | 1.67% | 9.71% | 8.41% | 4.44% | 9.85% | 3.01% | 9.23% | 5.54% | 16.4% | 30.1% | 76.1% | 26.9% | – | – | – | –
6 | CCCN1CCC(Oc2cc(Nc3nc(Nc4cccc(F)c4C(N)=O)c4cc[nH]c4n3)c(OC)cc2Cl)CC1 | 2.35% | 21.3% | 57.3% | 7.49% | 26.8% | 0.93% | 12.1% | -0.95% | 8.29% | -0.58% | 6.61% | -0.08% | 20.9% | -0.34% | 0.53% | 0.11% | 1.48% | 5.95% | -0.16% | 0.71%
7 | CCn1c(-c2nonc2N)nc2cncc(C(=O)N3CC[C@H](N)C3)c21 | 19.7% | 7.36% | 18.9% | 3.56% | 5.01% | – | – | 3.59% | 4.35% | 3.12% | 3.73% | 2.49% | 2.9% | 0.41% | – | 5.34% | 2.14% | -1.11% | 2.3% | 5.5%
8 | O=C1NC(=O)C(c2ccc(Cl)cc2)=C1Nc1ccc(Cl)c(C(=O)O)c1 | 0.78% | -1.77% | -3.14% | -1.44% | -2.14% | 0.85% | -1.03% | -1.57% | -2.04% | -1.56% | -1.57% | -0.68% | -1.39% | 0.08% | 1.14% | -0.7% | -1.04% | -8.99% | -0.37% | 0.53%
9 | COc1ccccc1Nc1ncc(-c2ccccc2)o1 | 2.91% | 4.78% | 4.46% | 2.44% | 2.11% | 2.14% | 2.52% | 4.56% | 5.25% | 4.37% | 3.85% | 3.77% | 5.78% | – | 0.64% | -1.03% | 2.24% | 3.34% | 1.7% | 4.15%
10 | NCc1ccc(-c2nc(-c3ccc(Cl)c(O)c3)c(-c3ccncc3)[nH]2)cc1 | 1.76% | 0.52% | 0.46% | -0.98% | -1.3% | 3.06% | 15.7% | 0.41% | 2.73% | 0.27% | 2.74% | 0.3% | 3.09% | 1.68% | 3.12% | 0.9% | 1.79% | 0.56% | 1.58% | 2.98%
11 | COc1cc2ncn(-c3cc(O[C@H](C)c4ccccc4Cl)c(C(N)=O)s3)c2cc1OC | 6.39% | 4.46% | 8.45% | 2.71% | 4.44% | 3% | 3.21% | 3.26% | 3.83% | 2.55% | 2.68% | 2.15% | 3.1% | 0.89% | 6.45% | 2.71% | – | – | – | –
12 | NC(=O)c1cccc(Nc2nccc(Nc3cccc4[nH]ncc34)n2)c1 | 26.1% | -0.96% | 15.6% | -1.7% | -1.85% | 1.36% | 1.87% | -2.71% | 5.27% | -1.57% | 1.89% | -2.55% | 9.56% | 1.69% | 14.5% | 1.14% | 10.3% | 59.9% | 3.38% | 34.2%
13 | c1cnn2ncc(-c3ccnc(Nc4ccc5c(c4)OCCO5)n3)c2c1 | 23.9% | 4.39% | 18.1% | 2.63% | 4.19% | 9.95% | 44.9% | 4.47% | 22.1% | 7.95% | 46.9% | 6.57% | 38% | 71.3% | 92.9% | 36.9% | 65.5% | 86.1% | 73.6% | –
14 | CCCN1CCC=C(c2ccc(Nc3nc(Nc4ccccc4C(N)=O)c4cc[nH]c4n3)c(C)c2)C1 | 9.03% | 29.9% | 76.7% | 7.28% | 37.6% | 8.97% | 47.6% | 22.5% | 59.8% | 31.1% | – | 36.1% | 69.3% | 2.18% | 7.53% | -2.97% | 5.19% | 22.5% | 3.79% | 28.3%
